# Source: PubChem BioAssay
# The list is not random: actives were taken first. Their share in the collection is about 1.3%.
# S1P2 blocker – S1P2 (human) receptor antagonism; O95136; cell-based S1P2 antagonist assay, inhibition at 5 uM; inhibition, % at 5 µM; actives 0.21% (n = 97,000); AID 736; in the data active means inhibition above about 45%;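 further: CRE beta-lactamase reporter cells expressing human S1P2 stimulated with S1P; 0% = agonist at EC80 alone and 100% = agonist plus reference antagonist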
# Target sequence (O95136 whole entry, looked up): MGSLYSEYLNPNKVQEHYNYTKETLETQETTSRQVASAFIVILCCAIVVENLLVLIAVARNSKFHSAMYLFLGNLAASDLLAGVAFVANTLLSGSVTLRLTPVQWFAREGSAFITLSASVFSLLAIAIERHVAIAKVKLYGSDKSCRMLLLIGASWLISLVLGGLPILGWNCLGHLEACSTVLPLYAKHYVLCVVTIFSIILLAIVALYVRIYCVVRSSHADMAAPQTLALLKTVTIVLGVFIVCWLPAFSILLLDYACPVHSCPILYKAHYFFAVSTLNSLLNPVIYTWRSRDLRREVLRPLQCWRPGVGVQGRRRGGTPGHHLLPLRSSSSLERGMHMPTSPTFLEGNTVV
# PTPN22 inh 2 – blocks human PTPN22 phosphatase activity | AID 640 | recombinant LYP catalytic domain, DiFMUP fluorescence | actives 0.21% (n = 96,000) | inhibition, % at 2 µM;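 active means inhibition at 2 µM at or above a set limit, the screen mean plus 3 SD, cut at about 24% in these data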;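 further: 0% = DMSO with enzyme and 100% = enzyme fully blocked by orthovanadate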
# GALR2 agonist – GALR2 (human) receptor agonism. O43603. GALR2-expressing cells, agonist activation read-out. activation, % (concentration not given with the values). actives 0.48% (n = 140,000). AID 803; in the data active means activation above about 5%, passing the limit was not always enough;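 further: 0% = vehicle buffer wells and 100% = reference agonist at full effect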
# Target sequence (O43603 whole entry, looked up): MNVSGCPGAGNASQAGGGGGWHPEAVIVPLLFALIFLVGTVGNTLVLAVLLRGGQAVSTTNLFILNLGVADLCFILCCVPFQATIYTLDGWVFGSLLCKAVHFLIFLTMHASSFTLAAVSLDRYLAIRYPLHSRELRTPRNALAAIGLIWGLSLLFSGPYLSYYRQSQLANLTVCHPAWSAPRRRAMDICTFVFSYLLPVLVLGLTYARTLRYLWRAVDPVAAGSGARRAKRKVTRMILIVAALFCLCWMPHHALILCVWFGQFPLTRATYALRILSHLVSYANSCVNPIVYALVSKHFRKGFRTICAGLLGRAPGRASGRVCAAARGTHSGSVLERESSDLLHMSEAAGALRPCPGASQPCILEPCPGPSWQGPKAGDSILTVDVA
# PTPN22 act – increases human PTPN22 phosphatase activity | Q9Y2R2 | recombinant LYP, DiFMUP fluorescence; 0 = plate median, 100 = signal doubled | activation, % at 2 µM | actives 0.11% (n = 96,000);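 active means activation at 2 µM above a set limit, the mean plus 5 SD, cut at about 37% in these data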
# GALR2 blocker – blocks the human galanin receptor 2 | AID 828 | O43603 | GALR2-expressing cells, antagonist mode | actives 0.39% (n = 140,000) | inhibition, % at 4 µM; in the data active means inhibition above about 27%;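 further: cells stimulated with galanin 1-16 at roughly its EC80; 0% = agonist challenge control and 100% = basal control without agonist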
# S1P2 agonist – agonists of human S1P2 receptor. O95136. S1P2-expressing cell line, agonist reporter read-out. activation, % at 4.5 µM. actives 0.46% (n = 97,000); in the data active means activation above about 16%;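 further: 0% = vehicle low control and 100% = maximal reference agonist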
# GALR2 agon conf – confirmation of human galanin receptor 2 (GALR2) agonists; activation, % at 5.6 µM; AID 864; shares compounds with GALR2 agonist; actives 10% (n = 460); GALR2-expressing cells, agonist activation; in the data active means activation above about 8.4%;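 further: 0% = buffer-only vehicle wells and 100% = full reference agonist response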
# BLA activ ctr – activates beta-lactamase reporter in GALR2 agonist counterscreen. shares compounds with GALR2 agonist. CHO NFAT-bla reporter, beta-lactamase FRET activation. activation, % at 5.6 µM. actives 10% (n = 460);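 active means activation above the screen-wide mean activation plus 3 SD, cut at about 8% in these data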;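 further: 0% = DMSO with PBS wells and 100% = thapsigargin positive control wells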
# * = called active by the depositor; nt = not tested or not shown.
SMILES,S1P2 blocker,PTPN22 inh 2,GALR2 agonist,PTPN22 act,GALR2 blocker,S1P2 agonist,GALR2 agon conf,BLA activ ctr
CCOC(=O)C1=C(CSc2nc3ccccc3s2)NC(=O)NC1c1cccc([N+](=O)[O-])c1 (stereo not given),-1.8,11.8,-1.6,-10.0,-4.7,-8.2,nt,nt
O=C(Nc1cccc(S(=O)(=O)N2CCCCC2)c1)Nc1ccc(Cl)cc1Cl,nt,nt,-0.6,nt,2.4,nt,nt,nt
CCN(CC)c1ccc(NC(=O)Cn2c(C(C)NC(=O)c3ccccc3)nc3ccccc32)cc1 (stereo not given),nt,nt,11.3*,nt,-13.2,nt,-1.1,-3.4
Cc1nn2cc(-c3ccc(Cl)cc3)nc2s1,25.9,-1.3,9.8,-1.2,6.3,-4.8,-0.5,-2.3
Oc1ccccc1/C=N/Nc1ccnc(SCc2ccccc2)n1,nt,nt,23.4*,nt,2.8,nt,3.9,0.3
CC(C)(C)NC(=S)NNC(=O)c1ccccc1Cl,nt,nt,-0.5,nt,3.8,nt,nt,nt
Cc1cccn2c(=O)c3cc(C(=O)NCc4cccnc4)c(=N)n(C(C)C)c3nc12,-15.9,-2.8,8.7,2.4,-9.3,7.5,1.1,3.4
N#Cc1cc2c(nc1SCC(=O)N1CCCCC1)CCCCC2,-21.1,-0.9,-1.3,-2.3,2.5,-4.8,nt,nt
CCOc1cc(/C=N\NC(=O)Cn2nc([N+](=O)[O-])cc2C)ccc1OCc1cccc2ccccc12,-23.4,7.3,34.5*,-7.3,-12.2,-4.0,-1.1,-3.5
Nc1c(C(=O)c2ccc(Cl)cc2)sc2c1c(=O)[nH]c(=O)n2-c1ccccc1,nt,nt,22.1*,nt,-15.3,nt,5.5,4.4
CC(C)CNC(=O)c1ccccc1NC(=O)/C=C/c1cccc([N+](=O)[O-])c1,nt,nt,-0.8,nt,5.5,nt,nt,nt
Cc1cc(NC(=O)CN2C(=O)NC3(CCCCC3C)C2=O)no1 (stereo not given),nt,nt,-1.9,nt,12.6,nt,nt,nt
CC1CC(C)CN(CCCNC(=O)CCNC(=O)Cn2ccc3ccccc3c2=O)C1 (stereo not given),-10.3,-1.0,-2.1,0.0,10.4,-2.3,nt,nt
Cc1oc2c(C)c3oc(=O)c4c(c3cc2c1C)CCC4,-15.9,7.2,8.7,-7.6,-7.4,-6.0,-1.1,-1.5
COc1cc(C(=O)Nc2c(C)cc(C)cc2C)c([N+](=O)[O-])cc1OC,nt,nt,-0.2,nt,-3.3,nt,nt,nt
COc1cc(C2C(C#N)=C(N)Oc3c2ccc2ccccc32)ccc1OCC(=O)Nc1ccccc1C (stereo not given),19.8,1.4,-1.2,2.4,1.5,-3.5,nt,nt
O=C(N/N=C/c1c(F)cccc1Cl)c1ccc(Cn2cc(Br)cn2)o1,nt,nt,40.0*,nt,14.5,nt,-0.7,-2.8
O=C(Cc1ccccc1)NC(=S)Nc1cc(C(F)(F)F)ccc1Cl,1.1,11.4,8.4*,-8.4,-14.1,-5.0,6.3,8.0
COC(=O)c1ccc(Oc2c(Cl)cccc2[N+](=O)[O-])cc1,nt,nt,-0.3,nt,-6.9,nt,nt,nt
CCn1cc(C(=O)NCc2ccco2)c2cc(OC)c(OC)cc2c1=O,3.3,-12.7,1.7,7.6,-1.5,11.4,nt,nt
COc1ccc(CCNC(=O)CN2CCOc3ccccc32)cc1OC,nt,nt,17.7*,nt,-2.7,nt,-0.7,-1.5
CCCCc1cc(O)c(CCCC)c(O)c1,14.9,-2.4,9.8*,2.1,-27.1,-2.3,12.4*,26.6*
Cc1ccc(C)c(NC(=O)/C(C#N)=C/c2cn(CC(=O)NCc3ccco3)c3ccccc23)c1,nt,nt,69.6*,nt,-9.3,nt,27.4*,27.5*
CCOC(=O)c1c(CSC(=N)N)n(-c2ccc(Br)cc2)c2cc(Br)c(OC(C)=O)cc12,nt,nt,33.8*,nt,-9.2,nt,-3.8,-19.5
Cc1cccc(NC(=O)C2CCCN(S(=O)(=O)c3cccc4nsnc34)C2)n1 (stereo not given),10.8,-4.6,10.6*,4.0,-9.5,-1.4,-0.8,-1.0
SMILES,S1P2 blocker,PTPN22 inh 2,GALR2 agonist,PTPN22 act,GALR2 blocker,S1P2 agonist,GALR2 agon conf,BLA activ ctr
O=C(Cn1c(=O)oc2cc(S(=O)(=O)N3CCCC3)ccc21)NC1CCCc2ccccc21 (stereo not given),nt,nt,15.6*,nt,5.0,nt,2.1,-1.6
Cc1ccc(-c2nn(CC(N)=O)c(=O)c3ccccc23)cc1S(=O)(=O)N(C)C,-4.5,-5.7,33.8*,7.2,-1.4,-6.2,0.0,-0.7
N#C/C(=C/c1cccs1)c1nc2ccccc2[nH]1,nt,nt,0.2,nt,19.1,nt,nt,nt
COc1cccc(NC(=O)CC2C(=O)NC3CCCCC3N2C(=O)c2ccc(F)cc2)c1 (stereo not given),-13.4,7.4,-0.7,-4.2,-23.1,-0.7,nt,nt
O=c1oc2ccccc2cc1-c1ccc(O)cc1O,nt,nt,-0.9,nt,5.5,nt,nt,nt
O=C(Cn1c(=O)oc2cc(S(=O)(=O)N3CCCCCC3)ccc21)NC1CCCCCCC1,2.8,6.9,-2.8,-9.5,12.9,-4.7,nt,nt
CN(Cc1cc([N+](=O)[O-])c2cccnc2c1O)C1CCCCC1,nt,nt,23.2*,nt,5.7,nt,-0.3,-1.7
Cc1ccccc1C(=O)c1cccn1CC(=O)NCc1ccc2c(c1)OCO2,-14.7,-4.2,-2.8,3.8,-11.5,-4.0,nt,nt
COc1cccc(-c2cn3nc(C)c(C)nc3n2)c1,1.5,-10.4,0.2,9.1,-15.9,2.0,nt,nt
Cc1cc(C)cc(NC(=O)/C(C#N)=C/c2cn(CC(=O)NCc3ccco3)c3ccccc23)c1,nt,nt,52.1*,nt,5.0,nt,26.0*,23.6*
O=C(N/N=C/c1cccs1)[C@H]1C[C@@H]1c1ccccc1,nt,nt,-0.4,nt,-8.5,nt,nt,nt
CCOC(=O)C1=C(Cc2ccc(C)cc2)C(=O)c2ccccc2C1=O,9.1,2.8,-2.7,-2.8,15.5,-1.4,nt,nt
CCOc1cc(NC(=O)C2CCCCC2)c(OCC)cc1NC(=O)c1ccco1,-26.0,3.1,32.1*,-4.3,-12.7,-2.7,-0.4,0.3
CC(C)(C)C(=O)Nc1ccc(N2CCCC2)cc1,10.1,3.0,-2.2,-1.2,-14.1,-1.1,nt,nt
c1ccc(-c2cn3nc(-c4ccccc4)c(-c4ccccc4)nc3n2)cc1,31.4,10.9,9.0,-7.3,18.5,-0.5,1.7,0.1
CC1=CC2=NC(=O)/C(=C\c3cc(C)n(-c4ccccc4)c3C)C(=N)N2O1,nt,nt,0.6,nt,-4.9,nt,nt,nt
NC(=O)c1ccsc1NC(=O)COC(=O)Cc1cccc2ccccc12,10.6,9.4,-3.2,-9.9,19.9,-4.4,nt,nt
Cc1ccc(-n2nc3cc(C)c(N)cc3n2)cc1,-17.2,-3.1,9.6,4.0,8.7,2.7,1.7,4.0
CC1(C)C2CCC1(C)C(OCC[N+](C)(C)CC(=O)OC1CCCCC1)C2 (stereo not given),nt,nt,0.5,nt,-18.2,nt,nt,nt
CCCCCC(=O)Nc1cc2[nH]c(=O)cc(COC)c2cc1C,13.2,4.7,-1.2,-3.2,-3.7,-5.3,nt,nt
CCOC(=O)/C(=C/c1ccc(N2CCC(c3ccccc3)=N2)cc1)C(C)=O,nt,nt,14.0*,nt,8.6,nt,3.9,10.9*
